Screens from PubChem BioAssay.
USP28 block = human USP28 deubiquitinase inhibition; 47,000 compounds, 3% hits; purified USP28, Ub-rhodamine cleavage fluorescence, 30 min; inhibition, % at 25 µM; Q96RU2; AID 1645857
OTUD3 inh = human OTUD3 deubiquitinase inhibition. inhibition, % at 25 µM. 47,000 compounds, 0.7% hits. Q5T2D3. AID 1645858. purified OTUD3, Ub-rhodamine fluorescence, 2 h
Target sequence (Q5T2D3 whole entry, looked up): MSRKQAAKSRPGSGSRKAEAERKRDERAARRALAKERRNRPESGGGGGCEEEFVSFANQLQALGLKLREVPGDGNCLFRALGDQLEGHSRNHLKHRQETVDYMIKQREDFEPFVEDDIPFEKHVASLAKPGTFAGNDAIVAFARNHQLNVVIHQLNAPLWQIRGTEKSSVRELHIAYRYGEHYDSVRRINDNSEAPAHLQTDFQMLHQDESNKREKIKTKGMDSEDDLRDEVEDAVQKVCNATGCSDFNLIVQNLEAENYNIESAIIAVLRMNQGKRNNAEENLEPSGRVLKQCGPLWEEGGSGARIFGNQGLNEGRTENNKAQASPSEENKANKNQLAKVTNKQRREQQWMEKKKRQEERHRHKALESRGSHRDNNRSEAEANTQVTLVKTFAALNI
A number is an active result; n = inactive. Shown are actives, neighbours in structure and some others; about 3.4% of the full set was active somewhere. Cut-off read from the data, not from the text of the source: active = inhibition above about 30%; inactive = the rest.

SMILES	USP28 block	OTUD3 inh
Cc1cc2nc(C)c(C/C=C/c3ccccc3)c(=O)n2[nH]1	n	n
NC(=O)COC(=O)c1c2c(nc3ccccc13)/C(=C/c1ccc(Cl)cc1)CC2	n	n
O=C(CNc1ccc(F)cc1F)Nc1ccc2c(c1)OC(F)(F)O2	49.1	n
O=C(O)Cn1nnc(N2CCCC2)n1	n	n
CC(CCc1ccccc1)NC(=O)COc1ccccc1-c1nnc(-c2ccccc2)o1 (stereo unspecified)	n	n
Cn1cc(-c2noc(Cc3cccc(C(F)(F)F)c3)n2)ccc1=O	79.1	n
COc1ccc2c(c1)C(=O)NC1(CC2)CCN(C(=O)c2ccccn2)C1 (stereo unspecified)	n	n
CCc1nc(-c2cccc(NC(=O)c3ccc(C#N)cc3)c2)no1	n	n
O=C(Nc1ccccc1)c1cc(-c2ccncc2)n[nH]1	n	n
Cc1cccc(NC(=O)COc2nsnc2N2CCOCC2)c1C	n	n
CCC(=O)Nc1ccc(-c2nc(Cn3cc(C)cn3)c(C)o2)cc1	55.1	n
NC(=O)N1CCCCCC1C1CCN(c2ncccc2[N+](=O)[O-])CC1 (stereo unspecified)	n	n
Cc1c(O)c(O)c(O)c(C=O)c1C=O	68	n
Cc1cc(C2CCCN2C(=O)c2cc(C)on2)on1 (stereo unspecified)	n	n
Cn1c(-c2c(N)n(Cc3ccc(Cl)cc3)c3nc4ccccc4nc23)nc2ccccc21	n	n
COc1nc(OC)nc(N2CCC(NC(=O)C(Cc3ccc(C)cc3)NC(C)=O)CC2)n1 (stereo unspecified)	n	n
Cc1cccc(-n2c(=O)[nH]c3c(C(N)=O)nc(-c4ccccn4)nc32)c1	n	n
Cc1ccc(OCC(=O)Nc2onc3c2CCCC3)cc1C	30	n
CCC(C)NC(=O)Cn1c(=O)n(-c2ccccc2)c(=O)c2ccc(C(=O)NCc3ccco3)cc21 (stereo unspecified)	38.7	31.8
CCc1ccc(NC(=O)Cn2cc(-c3nnc(C)o3)ccc2=O)cc1	n	n
Cc1c(Cl)cccc1NC(=O)CCNc1c(N2CCCC2)c(=O)c1=O	n	n
O=C(Nc1ccc(Cn2cncn2)cc1)C1CCCCC1	n	n
COc1ccc(NC(=O)C2CCCN(S(=O)(=O)N3CCCCCC3)C2)cc1 (stereo unspecified)	n	n
NC(=O)c1nc(-c2cccnc2)nc2c1[nH]c(=O)n2-c1ccc2c(c1)OCO2	53	48
COc1cc(OC)cc(C(=O)N2CCC(C(=O)Nc3cccc4ccccc34)CC2)c1	n	n
SMILES	USP28 block	OTUD3 inh
Cc1ccc(C(=O)N[C@@H]2C[C@@H](Oc3cccc(F)c3)[C@H](O)[C@H]2O)nc1	n	n
Cc1ccc(-c2csc3ncn(Cc4ccco4)c(=O)c23)cc1	32	n
O=C(COC(=O)C(c1ccccc1)c1ccccc1)Nc1ccc(S(=O)(=O)N2CCCC2)cc1	n	n
Cc1cccc(C)c1NC(=O)CCc1nc(CSc2nc3ccccc3o2)no1	n	n
Cc1nc2ccc(NC(=O)Nc3ccccc3F)cc2s1	40.4	n
O=C(OCC(=O)N1CCC(Cc2ccccc2)CC1)c1ccc(N2CCCC2=O)cc1	43.1	n
COc1ccc(/C=C/c2cc(OC)cc(=O)o2)cc1	n	n
CCOC(=O)c1ccc(NC(=O)CSc2nnc(CNC(=O)c3ccc(OC)cc3)o2)cc1	n	n
COc1cc(OC)cc(C(=O)N2CCC(C(=O)Nc3ccc4c(c3)OCCO4)CC2)c1	49	n
O=C(COc1ccc(F)cc1)Nc1onc2c1CCCC2	n	n
Cn1c(SCc2ccc(C(C)(C)C)cc2)nc(-c2ccccc2)c1-c1ccccc1	n	n
O=C1Cc2ccccc2C(=O)N1Cc1cccc(Cl)c1	n	n
O=S1(=O)CCN(CC2CCCO2)c2c(Oc3ccc(F)cc3)nc(F)c(Cl)c21 (stereo unspecified)	n	n
CC(=O)c1cc2c(=O)c3c(C(=O)O)c(O)c(O)cc3oc2c(C(C)=O)c1-c1coc2cc(O)c(O)c(C(=O)O)c2c1=O	40	60
CC(C)N1CC[C@@H]2[C@H](C1)CN2C(=O)NCc1ccccc1	n	n
CC(=O)Nc1ccc(-c2nc(Cn3nc(C)cc3C)c(C)o2)cc1	n	n
CC(=O)Nc1ccc(S(=O)(=O)NCc2ccc(C(=O)NCCc3ccc(Cl)cc3)cc2)cc1	92	n
CC(C)(C)c1ccc(C(=O)Nc2ccc(Cn3cncn3)cc2)cc1	55.5	n
CCOC(=O)C1CCN(C(=O)C2CCC3(CC2)CNC(=O)c2ccccc2O3)CC1 (stereo unspecified)	n	n
O=C1N(Cc2cccc(Cl)c2)CCN1c1ccc2c(c1)CCC2	60.8	n
COc1cc(C2N3CC4(C)CN2CC(c2ccccc2)(C3)C4=O)ccc1O (stereo unspecified)	n	n
Cc1nc2ccc(NC(=O)COc3ccccc3F)cc2s1	n	n
Cc1cc(Cl)ccc1NC(=O)c1cc(-c2ccncc2)n[nH]1	72	n
CCc1ccccc1NC(=O)C(=O)c1cc(C)n(-c2ccccc2)c1C	n	n
Cc1cccc(-n2ncc(C(=O)Nc3cccc(F)c3)c2-n2cccc2)c1	n	n
SMILES	USP28 block	OTUD3 inh
Cc1nccc(C(=O)N2CCCC(Cc3cnc(N(C)C)cn3)CC2)n1 (stereo unspecified)	n	n
Cc1ccc(S(=O)(=O)c2cn(CC(=O)NCc3ccccn3)c3ccccc23)cc1	n	n
O=C(NC1CCCC1)c1cccc(N2CCCCS2(=O)=O)c1	n	n
Cn1nnc2ccc(-c3noc(Cc4cccc(F)c4)n3)cc21	n	n
Cc1ccc2c(c1C)NC(=O)[C@]21N2CCC[C@H]2[C@@H](C(=O)c2cc3ccccc3o2)[C@]12C(=O)Nc1ccccc12	n	n
COc1cc(NC(=O)c2ccc3c(c2)OCO3)ccc1-c1cc2ccccc2oc1=O	43.2	54.6
O=C(NCc1ccco1)N1CCc2[nH]nc(-c3ccccc3)c2C1	n	n
Cc1cc(C)n2nc(CN(C(=O)c3ccco3)c3ccc(F)cc3)nc2n1	n	n
NC(=O)c1nc(C2CCCCC2)nc2c1[nH]c(=O)n2-c1ccc2c(c1)OCO2	n	n
O=C(Nc1ccc(-c2nn3cnnc3s2)cc1)c1ccc(Br)cc1	n	n
COc1ccc(-c2nn(-c3ccccc3)cc2/C=C/C(=O)Nc2ccc(C(C)=O)cc2)cc1OC	48	47
CSc1ccccc1C(=O)Nc1nc(-c2ccncc2)cs1	n	n
O=c1c2c(-c3ccc(Cl)cc3)csc2ncn1Cc1ccco1	n	n
Cc1ccc(S(=O)(=O)NCc2ccc(C(=O)NCCc3ccc(S(N)(=O)=O)cc3)cc2)cc1	69	77
O=C(Cc1ccccc1)Nc1oc2ccccc2c(=O)c1-c1ccc2c(c1)OCO2	n	n
CCc1nc(-c2cccc(NC(=O)c3ccc(C#N)cc3F)c2)no1	51.3	n
CCc1noc(-c2ccc(SCC(=O)NC3CCCCC3)nc2)n1	n	n
Cc1cccc(NC(=O)c2c(-c3ccccc3)c3c4n(c(-c5ccccc5)cn24)CCCC3)c1	n	n
CCn1c(=N)n(CCOc2ccc(F)cc2)c2ccccc21	97	n
COc1ccc(C(=O)N2CCCN(C)c3nc4ccccc4nc32)c(OC)c1OC	n	n
Cc1ccc(CNC(=O)Cn2c(=O)cc(-c3nc(C)no3)c3ccccc32)cc1	n	n
CCc1nccn1Cc1noc(-c2ccc3c(c2)OCO3)n1	48	n
CCOc1cc(-c2noc(-c3ccccc3)n2)ccc1OCC(=O)Nc1ncccc1C	n	n
